Laboratory results published in PubChem BioAssay.
The source made the active and inactive calls.

Columns and labels:
[1] = probe aLefty2 binding to arrayed compounds – biochemical, biotinylated probe, 635/667 nm fluorescence, primary screen (AID 1094); details: small-molecule microarray, higher = more signal;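 further: score merges spot fluorescence near 667 nm with spot signal-to-noise ratio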
[2] = system: Noggin (protein binding on small-molecule microarray); test: small molecules binding Noggin protein – biochemical, 635/667 nm fluorescence, primary screen (AID 1095); details: 635 nm fluorescence, higher = more signal;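 further: score merges 667 nm feature fluorescence with signal to noise over triplicate slides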
[3] = target: Neurogenic locus notch homolog protein 3 (Homo sapiens) (UniProt Q9UM47); test: small molecules binding NOTCH3 protein – biochemical, 635/667 nm fluorescence, primary screen (AID 1096); details: small-molecule microarray, 635 nm fluorescence, higher = more signal
Chain of Neurogenic locus notch homolog protein 3 (Homo sapiens) (Q9UM47 whole entry, looked up): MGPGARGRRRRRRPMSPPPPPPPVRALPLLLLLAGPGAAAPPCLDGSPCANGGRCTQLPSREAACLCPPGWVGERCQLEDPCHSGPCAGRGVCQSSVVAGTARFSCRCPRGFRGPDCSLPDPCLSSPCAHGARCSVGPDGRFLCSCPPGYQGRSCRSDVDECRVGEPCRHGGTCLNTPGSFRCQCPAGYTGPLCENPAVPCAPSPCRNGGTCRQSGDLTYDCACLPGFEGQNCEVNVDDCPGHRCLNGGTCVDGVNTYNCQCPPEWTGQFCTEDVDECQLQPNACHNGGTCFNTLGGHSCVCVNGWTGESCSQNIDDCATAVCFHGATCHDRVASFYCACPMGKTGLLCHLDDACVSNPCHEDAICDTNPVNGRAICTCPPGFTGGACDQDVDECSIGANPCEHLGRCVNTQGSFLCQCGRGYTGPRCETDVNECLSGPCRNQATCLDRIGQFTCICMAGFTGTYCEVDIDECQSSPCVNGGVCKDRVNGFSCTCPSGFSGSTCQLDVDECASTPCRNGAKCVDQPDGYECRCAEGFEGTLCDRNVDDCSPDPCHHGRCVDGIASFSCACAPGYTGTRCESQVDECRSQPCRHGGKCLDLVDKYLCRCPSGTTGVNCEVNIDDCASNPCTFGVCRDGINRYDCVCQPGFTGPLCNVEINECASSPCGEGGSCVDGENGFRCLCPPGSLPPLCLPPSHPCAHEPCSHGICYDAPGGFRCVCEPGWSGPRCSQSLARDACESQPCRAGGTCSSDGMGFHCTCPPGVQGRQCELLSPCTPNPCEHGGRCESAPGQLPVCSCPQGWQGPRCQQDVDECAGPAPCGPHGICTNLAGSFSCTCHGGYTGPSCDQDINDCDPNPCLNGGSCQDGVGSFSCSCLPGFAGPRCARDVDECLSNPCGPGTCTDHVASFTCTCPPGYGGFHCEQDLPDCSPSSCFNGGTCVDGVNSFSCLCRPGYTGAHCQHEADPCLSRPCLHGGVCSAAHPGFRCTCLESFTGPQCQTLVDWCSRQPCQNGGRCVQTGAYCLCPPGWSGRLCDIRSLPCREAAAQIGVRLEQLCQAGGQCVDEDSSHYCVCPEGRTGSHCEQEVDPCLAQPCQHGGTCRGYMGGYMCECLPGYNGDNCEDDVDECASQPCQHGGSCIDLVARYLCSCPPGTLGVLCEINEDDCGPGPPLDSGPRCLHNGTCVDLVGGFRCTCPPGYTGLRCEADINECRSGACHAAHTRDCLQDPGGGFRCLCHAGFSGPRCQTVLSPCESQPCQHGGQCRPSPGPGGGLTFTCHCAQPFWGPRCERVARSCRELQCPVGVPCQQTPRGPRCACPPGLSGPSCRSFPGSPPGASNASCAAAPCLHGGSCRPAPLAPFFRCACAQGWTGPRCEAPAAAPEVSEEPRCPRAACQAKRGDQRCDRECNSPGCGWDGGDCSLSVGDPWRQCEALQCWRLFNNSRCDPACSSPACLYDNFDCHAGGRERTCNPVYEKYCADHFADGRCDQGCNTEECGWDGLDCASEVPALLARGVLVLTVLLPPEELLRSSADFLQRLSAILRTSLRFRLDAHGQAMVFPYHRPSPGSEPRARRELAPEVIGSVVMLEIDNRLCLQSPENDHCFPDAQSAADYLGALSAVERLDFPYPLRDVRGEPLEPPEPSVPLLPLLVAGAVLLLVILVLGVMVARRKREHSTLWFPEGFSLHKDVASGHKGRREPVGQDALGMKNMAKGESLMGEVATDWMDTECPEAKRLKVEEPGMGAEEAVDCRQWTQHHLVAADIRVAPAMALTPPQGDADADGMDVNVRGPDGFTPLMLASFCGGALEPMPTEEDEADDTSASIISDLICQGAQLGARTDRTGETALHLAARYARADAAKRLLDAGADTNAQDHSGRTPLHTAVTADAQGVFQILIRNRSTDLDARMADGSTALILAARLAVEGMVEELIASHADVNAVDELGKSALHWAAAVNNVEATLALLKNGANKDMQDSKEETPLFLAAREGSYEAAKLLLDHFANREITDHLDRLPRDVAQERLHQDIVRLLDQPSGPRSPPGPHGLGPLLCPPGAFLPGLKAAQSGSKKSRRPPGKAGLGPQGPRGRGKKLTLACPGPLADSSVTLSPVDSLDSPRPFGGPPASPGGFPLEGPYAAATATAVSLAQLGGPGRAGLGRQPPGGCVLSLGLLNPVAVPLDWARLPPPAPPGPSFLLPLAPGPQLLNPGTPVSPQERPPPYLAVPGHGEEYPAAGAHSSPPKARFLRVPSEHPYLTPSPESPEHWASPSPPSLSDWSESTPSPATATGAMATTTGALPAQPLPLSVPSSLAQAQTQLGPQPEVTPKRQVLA

[4] = probe aEGFR binding to arrayed compounds – biochemical, biotinylated probe, 635/667 nm fluorescence, primary screen (AID 1097); details: small-molecule microarray, higher = more signal;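 further: probe is a biotinylated anti-EGFR antibody binding compounds printed on slides; score combines fluorescence near 667 nm and signal to noise of each spot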
[5] = system: Plasmodium falciparum Sir2 (PF13_0152, Sir2A); test: Plasmodium falciparum Sir2A binding compounds – biochemical, small-molecule microarray, 635 nm fluorescence, primary screen (AID 1098); details: fluorescence 635 nm, higher = more signal;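 further: score merges spot fluorescence intensity with its signal-to-noise ratio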
[6] = probe aDKK1 binding to arrayed compounds – biochemical, biotinylated probe, 635/667 nm fluorescence, primary screen (AID 1099); details: small-molecule microarray, higher = more signal;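 further: score merges 667nm spot fluorescence with signal to noise across triplicate slides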
[7] = probe aCHRDL2 binding to arrayed compounds – biochemical, biotinylated probe, 635/667 nm fluorescence, primary screen (AID 1100); details: small-molecule microarray, higher = more signal
[8] = change in splice reporter luminescence, either direction, cell-based, HEK293, spliceosome inhibition project, primary screen (AID 1101); details: HEK293 splicing luciferase reporter, 24 h, higher = more signal, called active from +8 up or from −8 down;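 further: HEK293 cells carrying a splicing-competent luciferase reporter gene; test concentration not given here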
[9] = target: Fibroblast growth factor 10 (Homo sapiens) (UniProt O15520); test: compounds binding fibroblast growth factor 10 – biochemical, small-molecule microarray, 635 nm fluorescence, primary screen (AID 1102); details: FGF10 binding, fluorescence 635 nm, higher = more signal
Chain of Fibroblast growth factor 10 (Homo sapiens) (O15520 whole entry, looked up): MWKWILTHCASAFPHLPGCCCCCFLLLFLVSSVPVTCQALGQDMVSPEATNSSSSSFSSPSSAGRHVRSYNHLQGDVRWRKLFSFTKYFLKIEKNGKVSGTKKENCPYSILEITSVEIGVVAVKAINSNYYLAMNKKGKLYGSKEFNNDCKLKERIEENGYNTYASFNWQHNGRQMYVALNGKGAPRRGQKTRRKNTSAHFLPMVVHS

[10] = system: glycogen synthase kinase-3 (GSK3A per assay name; protocol says GSK3B); test: compounds binding glycogen synthase kinase-3 – biochemical, small-molecule microarray, 635 nm fluorescence, GSK3A, primary screen (AID 1103); details: fluorescence 635 nm, higher = more signal; further: the record names both GSK3A and GSK3B
[11] = target: Epidermal growth factor receptor (Homo sapiens) (UniProt P00533); test: compounds binding epidermal growth factor receptor – biochemical, small-molecule microarray, 635 nm fluorescence, primary screen (AID 1104); details: EGFR binding, higher = more signal;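 further: score merges 667 nm emission intensity with spot signal to noise over triplicate slides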
Chain of Epidermal growth factor receptor (Homo sapiens) (P00533 whole entry, looked up): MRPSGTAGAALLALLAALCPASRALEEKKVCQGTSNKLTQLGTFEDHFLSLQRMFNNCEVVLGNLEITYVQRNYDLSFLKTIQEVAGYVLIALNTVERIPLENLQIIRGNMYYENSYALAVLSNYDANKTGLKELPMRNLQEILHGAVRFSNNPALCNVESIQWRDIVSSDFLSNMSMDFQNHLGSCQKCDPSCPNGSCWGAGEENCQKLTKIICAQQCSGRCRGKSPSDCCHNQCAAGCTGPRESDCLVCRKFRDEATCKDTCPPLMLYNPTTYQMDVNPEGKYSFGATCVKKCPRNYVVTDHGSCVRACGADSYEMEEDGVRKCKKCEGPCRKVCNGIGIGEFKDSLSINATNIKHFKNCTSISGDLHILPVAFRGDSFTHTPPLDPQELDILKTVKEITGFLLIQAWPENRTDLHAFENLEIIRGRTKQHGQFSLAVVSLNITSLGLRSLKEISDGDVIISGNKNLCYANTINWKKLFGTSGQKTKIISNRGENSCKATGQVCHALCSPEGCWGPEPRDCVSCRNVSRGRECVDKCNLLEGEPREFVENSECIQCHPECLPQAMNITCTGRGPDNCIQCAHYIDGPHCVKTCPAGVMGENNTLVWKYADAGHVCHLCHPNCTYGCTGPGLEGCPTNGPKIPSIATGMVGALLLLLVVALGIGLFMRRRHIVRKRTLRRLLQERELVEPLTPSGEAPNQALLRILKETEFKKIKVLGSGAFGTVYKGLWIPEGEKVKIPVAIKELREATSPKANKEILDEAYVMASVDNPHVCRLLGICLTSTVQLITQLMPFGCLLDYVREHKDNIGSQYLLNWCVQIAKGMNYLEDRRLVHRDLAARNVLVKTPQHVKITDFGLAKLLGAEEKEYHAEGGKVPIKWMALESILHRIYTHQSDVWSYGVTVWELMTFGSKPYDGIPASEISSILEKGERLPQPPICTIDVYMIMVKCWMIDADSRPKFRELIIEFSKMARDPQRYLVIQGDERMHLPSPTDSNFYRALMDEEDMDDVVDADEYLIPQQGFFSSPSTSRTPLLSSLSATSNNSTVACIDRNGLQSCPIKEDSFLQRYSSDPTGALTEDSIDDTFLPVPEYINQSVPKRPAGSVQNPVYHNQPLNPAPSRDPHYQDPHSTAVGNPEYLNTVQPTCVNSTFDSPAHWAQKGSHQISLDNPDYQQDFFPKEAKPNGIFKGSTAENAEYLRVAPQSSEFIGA

[12] = target: Follistatin-related protein 3 (Homo sapiens) (UniProt O95633); test: compounds binding follistatin-related protein 3 – biochemical, small-molecule microarray, 635 nm fluorescence, primary screen (AID 1105); details: FSTL3 binding, higher = more signal;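 further: score merges emission near 667 nm and signal to noise per printed spot across three slides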
Chain of Follistatin-related protein 3 (Homo sapiens) (O95633 whole entry, looked up): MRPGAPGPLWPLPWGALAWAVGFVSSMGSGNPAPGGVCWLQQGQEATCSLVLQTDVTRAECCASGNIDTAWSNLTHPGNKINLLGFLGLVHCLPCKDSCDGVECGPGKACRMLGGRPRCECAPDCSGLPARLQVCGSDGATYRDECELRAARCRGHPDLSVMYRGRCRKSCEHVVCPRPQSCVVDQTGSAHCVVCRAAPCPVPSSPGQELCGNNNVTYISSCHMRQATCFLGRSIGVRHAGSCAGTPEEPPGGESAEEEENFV

[13] = target: Dickkopf-related protein 1 (Homo sapiens) (UniProt O94907); test: small molecules binding DKK1 protein – biochemical, small-molecule microarray, 635 nm fluorescence scan, primary screen (AID 1106); details: higher = more signal;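 further: score merges emission near 667 nm with signal to noise over three replicate slides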
Chain of Dickkopf-related protein 1 (Homo sapiens) (O94907 whole entry, looked up): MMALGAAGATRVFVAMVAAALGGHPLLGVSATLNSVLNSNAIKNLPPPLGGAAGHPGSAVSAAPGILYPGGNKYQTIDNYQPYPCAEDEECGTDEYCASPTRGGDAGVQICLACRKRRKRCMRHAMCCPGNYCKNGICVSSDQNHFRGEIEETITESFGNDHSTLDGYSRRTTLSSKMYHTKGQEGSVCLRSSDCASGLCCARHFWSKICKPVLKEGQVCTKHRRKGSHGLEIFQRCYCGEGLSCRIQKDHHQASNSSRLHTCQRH

[14] = system: Inhibin beta A chain (activin A); test: small molecules binding activin A – biochemical, small-molecule microarray, 635 nm fluorescence scan, primary screen (AID 1107); details: INHBA, higher = more signal;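 further: mouse activin A protein probed at 4.33 µg/mL on printed slides; score merges bound-protein fluorescence near 667 nm with spot signal-to-noise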
[15] = system: Human papillomavirus type 1a protein E7 (residues 44-93); test: small molecules binding HPV E7 44-93 – biochemical, small-molecule microarray, residues 44-93, 635 nm fluorescence, primary screen (AID 1108); details: fluorescence 635 nm, higher = more signal;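 further: E7 fragment applied at 1 µg/mL in TBST for 1 h at 4 C; score combines spot fluorescence with its signal to noise ratio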
[16] = hepatitis C replication reporter changes, two-sided – Huh7 cells, luciferase reporter, HCV replication inhibitor project, primary screen (AID 1109); details: Huh7 HCV replicon luciferase reporter, 48 h; higher = more signal;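 further: huh7 hepatoma cells harbouring a luciferase neomycin HCV replicon reporter; luciferase luminescence as measure of HCV replicon replication; test concentration not given here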
[17] = target: Left-right determination factor 2 (Homo sapiens) (UniProt O00292); test: small molecules binding LEFTY2 protein – biochemical, small-molecule microarray, 635 nm fluorescence scan, primary screen (AID 1110); details: higher = more signal
Chain of Left-right determination factor 2 (Homo sapiens) (O00292 whole entry, looked up): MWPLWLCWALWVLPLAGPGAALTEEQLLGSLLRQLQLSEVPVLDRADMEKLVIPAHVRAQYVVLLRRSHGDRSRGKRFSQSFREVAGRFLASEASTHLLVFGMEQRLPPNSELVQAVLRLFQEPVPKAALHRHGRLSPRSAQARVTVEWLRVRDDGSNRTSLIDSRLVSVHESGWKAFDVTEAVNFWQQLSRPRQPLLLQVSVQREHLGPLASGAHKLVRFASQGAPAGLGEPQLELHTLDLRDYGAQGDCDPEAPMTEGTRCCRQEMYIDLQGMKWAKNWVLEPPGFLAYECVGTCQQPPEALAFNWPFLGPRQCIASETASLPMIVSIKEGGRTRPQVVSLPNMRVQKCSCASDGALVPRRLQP

[18] = target: Calmodulin-1 (Homo sapiens) (UniProt P0DP23); test: small molecules binding calmodulin-1 with EGTA – biochemical, small-molecule microarray, Cy5-labelled CALM1, profiling panel (AID 1111); details: Cy5-CALM1 binding fluorescence, higher = more signal;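 further: labelled calmodulin applied in Tris saline Tween buffer holding calcium plus EGTA and DTT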
[19] = target: Calmodulin-1 (Homo sapiens) (UniProt P0DP23); test: small molecules binding Ca-loaded calmodulin-1 – biochemical, small-molecule microarray, Cy5-labelled CALM1, plus calcium, artefact control for SMM control-protein annotation, profiling panel (AID 1112); details: Cy5-CALM1 binding fluorescence, higher = more signal;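 further: score merges spot fluorescence with signal to noise from triplicate slides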
[20] = probe aWnt5a binding to arrayed compounds – biochemical, biotinylated probe, 635/667 nm fluorescence, primary screen (AID 1113); details: small-molecule microarray, higher = more signal;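 further: score merges 667 nm fluorescence intensity with signal-to-noise per printed feature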

Compound | composite z-score [1] | composite z-score [2] | composite z-score [3] | composite z-score [4] | composite z-score [5] | composite z-score [6] | composite z-score [7] | z-score [8] | composite z-score [9] | composite z-score [10] | composite z-score [11] | composite z-score [12] | composite z-score [13] | composite z-score [14] | composite z-score [15] | z-score [16] | composite z-score [17] | composite z-score [18] | composite z-score [19] | composite z-score [20]
O=C1O[C@@H](c2ccccc2)[C@@H](c2ccccc2)N2[C@@H](c3ccc(OCCO)cc3)[C@]3(C(=O)Nc4ccc(C#CC5(O)CCCCCC5)cc43)[C@@H](C(=O)NC[C@H](O)c3ccccc3)[C@H]12 | 0.0844 | 0.982 | 1.04 | -0.0332 | 1.37 | 0.914 | 0.864 | -0.828 (inactive) | 1.15 | 1.17 | 0.244 | 1.25 | 0.382 | 0.42 | 1.24 | -2.06 | 0.497 | 1.97 | 0.638 | -0.0877
CC(C)NC(=O)[C@@H]1c2ccccc2C(=O)N(Cc2cc(F)cc(C(F)(F)F)c2)[C@H]1c1ccc(CO)cc1 | 0.0071 | -1.34 | -0.706 | 0.0629 | 1.51 | 0.478 | 0.94 | -1.05 (inactive) | -0.535 | -0.825 | -0.979 | -1.17 | -0.833 | -0.476 | 0.719 | 0.32 | -0.556 | 0.343 | 0.916 | -0.25
COc1c(C)cc(-c2cc3c(c(CCc4ccccc4)n2)[Si](C(C)C)(C(C)C)OC3)cc1C | -0.0866 | 0.288 | 0.34 | 0.0068 | -0.615 | 0.335 | 0.156 | -1.28 (inactive) | 0.513 | 0.723 | 0.927 | 0.567 | 0.162 | 0.474 | 0.804 | 0.336 | 0.474 | -0.354 | -0.381 | -0.152
O=C(NCC(F)(F)F)[C@@H]1c2ccccc2C(=O)N(C2Cc3ccccc3C2)[C@H]1c1ccc(CO)cc1 | 0.107 | -1.29 | -0.844 | -0.129 | 0.23 | 0.621 | 0.715 | -0.658 (inactive) | -0.691 | -0.605 | -0.621 | -0.584 | -0.808 | 1.03 | -1.07 | -0.561 | -1.21 | 0.342 | 1.14 | -0.129
CC1CC/C=C\[C@H]2OC34C=CCN(C(C)C)C(=O)[C@H]3N(C(CO)C(C)C)C(=O)[C@@H]4C2C(=O)O1 (stereo not given in full) | -0.0229 | -0.684 | -0.274 | -0.154 | -0.144 | 0.0383 | 0.228 | -0.0607 (inactive) | -0.505 | -0.95 | -0.818 | -0.253 | -0.429 | 0.64 | -1.48 | -0.403 | -0.944 | -1 | -0.339 | -0.202
O=c1n(-c2ccccc2)c(=O)n2n1CC(COc1ccccc1)=C1[C@@H](CCc3ccccc3)OB(O)C[C@@H]12 | -0.133 | 0.814 | 1.03 | 0.0209 | 0.812 | -0.178 | -0.482 | -1.14 (inactive) | 1.02 | 0.59 | 0.235 | 0.728 | 0.488 | 0.0187 | 0.398 | -1.91 | 0.41 | 0.0534 | 0.205 | 0.0181
Cc1ccc(S[C@]2(C(=O)NCCN3CCOCC3)CC(=O)N(Cc3cc(C(F)(F)F)cc(C(F)(F)F)c3)[C@@H]2c2ccc(CO)cc2)cc1 | -0.136 | -0.984 | -0.54 | -0.252 | 1.71 | 0.523 | 0.866 | -0.688 (inactive) | -0.703 | -1.45 | -1.19 | -1.15 | -1.05 | 0.156 | -0.233 | -0.429 | -1.13 | -0.411 | -0.132 | -0.175
C=CC[C@]1(C(=O)N2CCCCC2)COC(c2ccc(OCCCO)cc2)=N1 | 0.0499 | 0.452 | -0.904 | -0.0933 | -0.0697 | -0.0336 | 0.83 | 0.682 (inactive) | -0.621 | -0.217 | -1 | -1.32 | -0.358 | 1.28 | 0.0296 | -1.1 | -0.727 | -1.56 | -0.29 | -0.176
C=CCC(OC(C)=O)[C@@H]1[C@@H](N(Cc2cccc3ccccc23)C(=O)c2cccc3ccccc23)c2cc(OCCCO)ccc2N1C(=O)Cc1ccc(OC)cc1 (stereo not given in full) | -0.121 | 0.0439 | 0.171 | 0.0073 | 0.387 | 0.15 | 0.213 | -2.53 (inactive) | 0.481 | 0.311 | 0.129 | 0.478 | 0.388 | 1.18 | -0.37 | -0.348 | 0.384 | 0.293 | 0.394 | -0.0107
O=C1O[C@H](c2ccccc2)[C@H](c2ccccc2)N2[C@H]1[C@@H](C(=O)Nc1nc3ccccc3s1)[C@]1(C(=O)Nc3ccc(C#CCCO)cc31)[C@H]2c1ccccc1OCCO | 0.0459 | 0.244 | 0.912 | 0.0381 | 1.35 | 0.676 | 0.784 | -0.0121 (inactive) | 0.545 | 1.31 | 0.289 | 0.892 | 0.328 | 0.793 | 0.793 | -1.79 | 0.537 | 1.74 | 0.439 | 0.0849
CC(C)[C@@H](C(=O)O)n1cc(-c2ccccn2)nn1 | -0.378 | 0.332 | 0.309 | -0.0508 | -0.0369 | 0.98 | 0.33 | -0.015 (inactive) | 0.0739 | 0.428 | 0.278 | 0.0231 | 0.418 | 0.805 | 0.465 | -0.187 | 0.249 | 0.51 | 0.556 | -0.0216
COC(=O)C1=CC(CCCO)=CC(C2CC2)N(Cc2cc3c(cc2Br)OCO3)C=C1C(=O)OC (stereo not given) | 0.392 | -0.705 | 0.647 | 0.0821 | 1.57 | 1.03 | 1.14 | -0.575 (inactive) | 0.0344 | 0.194 | -0.482 | 0.0154 | 0.47 | 0.945 | 1.36 | -0.164 | -0.998 | 2.27 | 0.67 | -0.0269
CC(C)C[C@@H]1NC(=O)[C@@H]2C[C@H](C(=O)NCCCCCNC(=O)CS)[C@H](c3cccc(OCCO)c3)N2C1=O | -0.0153 | 1.44 | 1.06 | 0.133 | 1.68 | 0.588 | 0.619 | -1.15 (inactive) | 0.654 | 1.32 | 0.717 | 0.921 | 0.741 | 0.947 | 0.64 | 0.568 | 0.581 | 0.942 | 0.0355 | -0.0236
C=C1C=C(Br)C2(OCCCO2)[C@H]2OC12 (stereo not given in full) | -0.116 | 0.104 | 0.0347 | -0.076 | 0.313 | -0.118 | -0.533 | -0.0861 (inactive) | 0.125 | 0.259 | 0.442 | 0.322 | 0.536 | 0.831 | -0.524 | 1.38 | 0.333 | -0.367 | -0.755 | -0.176
CCCC[C@@H](O)C1=C(C)C[C@H]2C(=O)N(C)C(=O)[C@H]2[C@H]1CO | -0.328 | 1.09 | 0.352 | -0.21 | 1.42 | -0.372 | -0.493 | -0.72 (inactive) | 0.755 | 0.349 | 0.269 | 0.229 | 0.3 | -0.301 | 0.276 | 0.739 | 0.322 | -0.409 | -0.471 | -0.0944
CCOC(=O)C[C@H]1[C@H](OC(=O)c2ccc(C(=O)c3ccccc3)cc2)[C@@H](NC(=O)Cc2ccc(OC)cc2)c2cc(OCCCO)ccc2N1C(=O)Cc1ccc(OC)cc1 | 0.0673 | 0.22 | 1.13 | -0.0131 | 0.276 | 0.676 | 0.949 | -1.52 (inactive) | 0.371 | 0.283 | -0.137 | 0.321 | -0.177 | 0.962 | 1.06 | -1.06 | 0.39 | 1.31 | 0.655 | -0.0643
